Screening results: PubChem BioAssay, National Center for Advancing Translational Sciences (NCATS)
In the library only some 7.3% were active in any assay of this set; here they are far more common.
FLuc modulator – qHTS profiling assay for firefly luciferase inhibitor/activator using purifed enzyme and Km concentrations of substrates (counterscreen for miR-21 project); AID 588342, 2011; Potency, µM (highest dose often 57.5 µM), for the others: top-dose activity change, negative = inhibition, actives largely listed as inhibitors; Luciferin 4-monooxygenase (Photinus pyralis), P08659; actives 6.9% (n = 360,000); purified FLuc, Km substrates, luminescence inhibition;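 also: plate controls were vehicle for no effect and reference inhibitor for full effect; nearly all actives have a fitted effect of over 55% in size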
Target sequence (P08659 whole entry, looked up): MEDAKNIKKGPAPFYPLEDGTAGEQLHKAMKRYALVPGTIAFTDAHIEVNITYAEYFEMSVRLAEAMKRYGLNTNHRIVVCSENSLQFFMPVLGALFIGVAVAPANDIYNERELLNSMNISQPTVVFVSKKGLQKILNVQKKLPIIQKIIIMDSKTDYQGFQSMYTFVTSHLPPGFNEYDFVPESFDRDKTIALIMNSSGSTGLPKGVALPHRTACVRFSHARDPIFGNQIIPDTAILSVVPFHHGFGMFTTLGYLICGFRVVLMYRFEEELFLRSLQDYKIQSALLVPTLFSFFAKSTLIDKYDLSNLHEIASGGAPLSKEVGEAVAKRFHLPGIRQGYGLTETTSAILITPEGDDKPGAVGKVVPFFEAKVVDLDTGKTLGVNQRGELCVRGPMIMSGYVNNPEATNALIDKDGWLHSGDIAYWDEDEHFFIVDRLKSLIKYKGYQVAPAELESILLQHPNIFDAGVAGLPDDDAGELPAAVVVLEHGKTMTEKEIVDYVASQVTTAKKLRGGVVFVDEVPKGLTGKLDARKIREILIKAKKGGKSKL
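Purified P. pyralis luciferase (10nM final) with 10uM D-luciferin and 10uM ATP (Km levels) in 50mM Tris acetate pH 7.5, 10mM Mg acetate, 0.01% Tween-20, 0.05% BSA; qHTS 6-point titration, ~60 µM downward; luminescence read.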
NPC1 prom act – qHTS Assay for NPC1 Promoter Activators; Huh7 NPC1 promoter luciferase reporter, 24 h; Potency, µM (titrated, usually from 9.22 µM), for inactives: at the top dose activation, actives largely listed as activators; actives 2.4% (n = 320,000); also: % of control where 0% means no effect; nearly all actives have a fitted effect of over 60% in size
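Huh7 reporter cells (NPC1 promoter driving luciferase) are dosed with compound for 24 h at 37 °C, 5% CO2; luciferase detection reagent is then added and luminescence measured after 10 min at ambient temperature.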
Rab9 promoter act – qHTS Assay for Rab9 Promoter Activators | Huh7 Rab9 promoter-luciferase reporter, luminescence, 24 h | Potency, µM (top dose mostly 9.22 µM), for the others: top-dose activation, negative = inhibition, most hits filed as activators | actives 2.8% (n = 320,000) | AID 485297, 2010; also: % of control where 0% means no effect; nearly all actives have a fitted effect of over 60% in size
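Quantitative HTS format; Huh7 Rab9-luciferase reporter cells (1500/well) receive compound 2 h post-plating, incubate 24 h at 37 °C, then get luciferase reagent for 10 min before luminescence reading.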
SMN2 splice enh – qHTS Assay for Enhancers of SMN2 Splice Variant Expression | HEK293 SMN2-luciferase splicing reporter, luminescence, 30-36 h | Potency, µM (highest dose often 46.1 µM), inactives show at the top dose activity change, positive = activation, usual class: activators | actives 2.8% (n = 210,000) | AID 1458, 2008; also: % of control where 0% means no effect; nearly all actives have a fitted effect of over 55% in size
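HEK293 cells carry an SMN2 minigene-luciferase reporter in which exon 7 inclusion puts luciferase in frame. Cells were seeded at 2000 cells/well, attached for 10-12 hours, then exposed to compounds for 30-36 hours at 37C before ONE-Glo luminescence.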
ELG1 genotoxic – qHTS screen for small molecules that induce genotoxicity in human embryonic kidney (HEK293T) cells expressing luciferase-tagged ELG1. HEK293T ELG1-luciferase reporter, luminescence, 16 h. Potency, µM (top dose mostly 46 µM), for inactives: at the top dose activity change, positive = activation, usual class: activators. actives 1.3% (n = 330,000). AID 504466, 2011; also: % of control where 0% means no effect; nearly all actives have a fitted effect of over 60% in size
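Reporter readout depends on ELG1 protein level, which increases with genetic stress. After 16 hr compound exposure at 37 °C, luciferase activity was quantified using ONE-Glo.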
KinaseGlo FLuc – Counterscreen for Luciferase (Kinase-Glo TM) Inhibition; AID 1379, 2008; actives 0.28% (n = 200,000); Kinase-Glo luciferase, ATP luminescence, 8 min; Potency, µM (doses to about 38.3 µM), for inactives: at the highest dose activity change, negative = inhibition, hits mostly inhibitors; also: % is scaled to controls: 0 for no effect and ±100 for the full control effect; nearly all actives have a fitted effect of over 60% in size
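Light output from Kinase-Glo luciferase with luciferin and 10 uM ATP in 50 mM imidazole pH 7.2, KCl, MgCl2, Tween 20, BSA; compound pin-delivered, 8-min ambient incubation, then luminescence read.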
Starred values were filed as active, the others as inactive; ? = inconclusive; . = not tested or not shown; ! = repeats disagree; [ ] = dose if it differs, or a comment. Calls follow the shape of the dose curve; as a rule, active = well fitted curve in the direction sought with a large enough effect; inconclusive = small, poorly fitted or top-dose-only effect, or another doubt; inactive = no such curve, though single readings can be large; an effect the other way counts as inactive or inconclusive. Potency is read from the fitted curve at half-maximal effect.

SMILES	FLuc modulator	NPC1 prom act	Rab9 promoter act	SMN2 splice enh	ELG1 genotoxic	KinaseGlo FLuc
O=C(Cc1ccc(Cl)cc1)Nc1ccc(N2CCN(C(=O)c3ccco3)CC2)cc1	-0.4%	-1.1%	-9.0%	-5.4%	-7.6%	3.9%
COc1ccc(/C=C2/CCc3ccccc3C2=O)cc1OC	3.38µM*	2.9%	-1.5%	-51.6%	?	1.2%
Cc1nc(-c2ccc(NC(=O)c3ccc(Br)o3)cc2)cs1	1.51µM*	1.78µM*	0.794µM*	.	2.91µM*	.
O=C(CN1C(=O)C2(SCC(=O)N2c2cccc(F)c2)c2ccccc21)NCc1ccccc1Cl (stereo not drawn)	-1.2%	.	.	.	.	.
O=C(CCCCCn1c(=O)[nH]c2ccccc2c1=O)NCc1ccccc1	-0.2%	.	.	.	.	.
COc1cc(/C=C/c2noc(-c3ccccc3O)n2)cc(OC)c1OC	0.5%	21.8%	26.5%	12.7%	10.1%	-1.3%
Cc1ccc(Nc2nnc(SC(C)C(=O)NCC3CCCO3)s2)cc1C (stereo not drawn)	15.1µM*	-0.1%	-1.0%	.	-2.2%	.
COc1cccc(-c2nc(COc3ccc(Cl)cc3Cl)no2)c1	15.1µM*	1.2%	0.4%	.	7.0%	.
COc1ccc(/C=N/Nc2nc3ccccc3o2)cc1O	0.953µM*	?	?	?	0.92µM*	-1.2%
CC(=O)c1ccc(NC(=O)c2ccc(N3CCCC3=O)cc2)cc1	-12.1%	1.1%	-0.6%	.	2.2%	.
O=C(CSc1ccc2nc(-c3ccccc3)cn2n1)NCC1CCCO1 (stereo not drawn)	19µM*	?	?	.	9.9%	.
O=C1/C(=C/c2cccc([N+](=O)[O-])c2)Oc2cc(O)ccc21	?	12.8%	2.9%	.	-0.2%	.
O=C1C2CC=CCC2C(=O)N1n1cnnc1 (stereo not drawn)	-0.2%	-0.5%	-4.8%	-1.2%	1.9%	-0.6%
O=C(Nc1cccc(-c2nc3ccccc3s2)c1)c1ccc2c(c1)OCO2	12µM*	13.8%	-1.7%	-3.7%	1.0%	-1.1%
COc1ccc(C(=O)Nc2cccc(-c3nnc(-c4ccco4)o3)c2)cc1	19µM*	18.9%	8.2%	-12.3%	-8.7%	20.5%
COc1ccc(C(=O)Oc2ccc3c(C)cc(=O)oc3c2C(C)=O)cc1	5.4%	-4.5%	1.5%	-3.6%	0.2%	-6.4%
O=c1c2c3c(sc2nc2n1CCCC2)CCC3	-0.4%	1.9%	6.5%	12.7%	3.2%	1.5%
Clc1cccc(-c2cc3nc4c(c(NCc5ccco5)n3n2)CCCC4)c1	5.36µM*	3.55µM*	2µM*	?	15.9%	7.3%
CCOC(=O)C1CCCN(c2c(C(=O)c3ccc(OCC)cc3)cnc3ccccc23)C1 (stereo not drawn)	-12.1%	.	.	-5.6%	.	.
O=C(Nc1cccc(-c2cn3cccnc3n2)c1)c1ccco1	?	1.8%	0.4%	3.6%	-2.6%	1.1%
Cn1c2ccccc2c(=O)c2ccc(C#Cc3ccccn3)cc21	-17.4%	16.4%	22.0%	.	15.1%	.
CCOc1ccc(C(=O)Nc2cc(C)ccn2)cc1	1.35µM*	0.708µM*	0.316µM*	?	-9.6%	12.6µM*
O=C(Nc1cccnc1)c1ccc(F)cc1	-8.6%	-1.9%	-1.0%	5.6%	1.2%	-1.9%
Cc1c(CCC(=O)N[C@@H](CCCNC(N)=O)C(=O)O)c(=O)oc2cc3oc4c(c3cc12)CCCC4	15.1µM*	2.6%	9.2%	.	7.2%	.
COc1ccc(C(CC(=O)O)NS(=O)(=O)c2ccc3c(c2)NC(=O)CO3)cc1 (stereo not drawn)	0.9%	1.1%	2.2%	.	1.7%	.
SMILES	FLuc modulator	NPC1 prom act	Rab9 promoter act	SMN2 splice enh	ELG1 genotoxic	KinaseGlo FLuc
COc1cc(SC)ccc1C(=O)NCC1CCCCC1	15.1µM*	29.6%	20.0%	.	?	.
COc1cc(Cl)ccc1OCc1cc(C(=O)NC(C)Cc2cccnc2)no1 (stereo not drawn)	8.49µM*	?	?	.	5.4%	.
CCN(CC)C(=O)CSc1ncnc2c(-c3ccc(OC)cc3)nsc12	-13.4%	11.5%	?	5.8%	5.2%	-4.2%
CCC(C)NC(=O)CNC(=O)c1nn(-c2ccc(OC)c(Cl)c2)c(=O)c2ccccc12 (stereo not drawn)	-10.5%	-3.1%	-3.8%	.	-5.6%	.
Cc1cc(C(=O)CSc2nnc(C3CC3)n2C2CC2)c(C)n1C(C)C	12µM*	5.7%	4.9%	.	4.3%	.
O=C(CCc1nnc(-c2ccc(-c3ccccc3)cc2)o1)N1CCCCC1	13.5µM*	?	?	.	?	.
O=C(CN1C(=O)NC2(CCCCC2)C1=O)Nc1ccc2c(c1)OCCCO2	12µM*	3.16µM*	3.16µM*	.	?	.
O=C(Nc1ccc2c(c1)OCCO2)c1c(F)c(F)c(F)c(F)c1F	1.5%	-0.8%	5.4%	-4.4%	0.9%	-6.0%
Cc1nc2ccc(N=NC3=C(O)CCCC3=O)cc2s1	10.7µM*	4.9%	-2.9%	?	?	-13.7%
CCOc1ccc(NC(=O)c2cccnc2Cl)c([N+](=O)[O-])c1	0.3%	1.0%	2.1%	1.0%	3.0%	-1.8%
O=C(COc1ccc2c(c1)OCO2)Nc1nncs1	9.53µM*	13.6%	26.5%	.	?	.
COc1ccc(N2C(=O)C3C(C2=O)C2C=CC3C23CC3)c(OC)c1 (stereo not drawn)	13.5µM*	-1.0%	7.6%	-0.9%	5.6%	-2.0%
Cc1ccc(C(=O)N2CCc3ccccc32)o1	9.53µM*	2.24µM*	1.58µM*	7.94µM*	?	12.6µM*
Cc1cc(C)c2c(N=NN3CCCCC3)[nH]nc2n1	19µM*	20.1%	22.9%	1.0%	17.3%	1.4%
O=C1CCCC/C1=C/Nc1ccc(C(=O)O)cc1	12µM*	24.7%	?	-27.3%	9.9%	-14.6%
O=C(N/N=C/c1ccccc1)c1[nH]ncc1Br	10.7µM*	?	3.16µM*	?	14.6µM*	6.31µM*
S=c1[nH]cnc2sc(-c3ccccc3)cc12	10.7µM*	17.4%	?	.	0.3%	-2.7%
Cc1cc(=O)[nH]c2ccc(S(=O)(=O)NC3CCCCC3)cc12	1.4%	-1.4%	-4.0%	.	20.6µM*	.
CCOC(=O)N1CCC(NC(=O)CCN2C(=O)C3C4C=CC(C4)C3C2=O)CC1 (stereo not drawn)	3.8%	0.8%	-0.6%	17.3%	1.3%	1.6%
COc1ccc2oc(C(=O)Nc3ccc(N4CCOCC4)cc3)c(C)c2c1	6.75µM*	-0.5%	1.7%	.	-20.6%	.
Cc1cc(C)n(-c2ncnc3sc4c(c23)CC(C)CC4)n1 (stereo not drawn)	2.0%	-1.0%	-1.2%	.	0.8%	.
CC(=O)Nc1nc2ccc(NC(=O)c3ccco3)cc2s1	?	21.3%	?	28.2%	?	-5.7%
